High-throughput results as filed in PubChem BioAssay.
This is a sample that favours compounds with a hit; in the whole collection about 19% have one here.
DT40 TDP1 CPT: DT40-hTDP1 cell growth loss with CPT. chicken DT40 Tdp1-/-;hTDP1 cells + 20 nM CPT, ATP luminescence, 48 h. Potency, µM (titrated, usually from 46.2 µM), for the others: top-dose activity change, negative = growth inhibition, hits mostly inhibitors. 420,000 tested, 12% active; note: potency is the fitted concentration of half-maximal effect; nearly all actives have a fitted effect of over 55% in size
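Chicken DT40 Tdp1-/- cells stably complemented with human TDP1 were seeded at 400 cells/well in medium containing 20 nM camptothecin, exposed to pin-transferred compounds, and grown at 37 °C for at least 48 hr. Viability was read as ATP luminescence.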
HT1080-NT tox: kills 2HG-producing HT-1080-NT fibrosarcoma cells. HT-1080-NT fibrosarcoma viability, CellTiter-Glo ATP luminescence, 48 h. Potency, µM (titrated, usually from 46.1 µM), without a hit: at the highest dose activity, negative = less viability, hits mostly cytotoxic. 360,000 tested, 1.6% active. AID 686970;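 note: NT is the 2HG producing partner of a matched IDH1 knockdown line; potency is the fitted concentration of half-maximal effect; 0% = DMSO-treated cells and -100% = media-only wells without cells; nearly all actives have a fitted effect of over 55% in size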
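Luminescent CellTiter-Glo readout after 48 hours of compound exposure at 37 degrees C defined viability of HT-1080-NT cells. Activity was normalized to DMSO wells and cell-free media wells; concentration-response curves were fitted and assigned curve classes.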
IL-1B inflam inh: blocks inflammasome-driven IL-1 beta release; AID 743279; activity change, % at 57.5 µM; 360,000 tested, 4.7% active; THP-1 LPS/ATP IL-1B secretion, AlphaLISA, 16 h; hits give low values; in the data active = activity change below about -50%; inconclusive = mostly about -30% to -49%
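THP-1 cells pretreated 1 hr with compounds (up to 57.5 uM final), then stimulated with LPS (250 ng/mL final) plus ATP (1.25 mM final); secreted IL-1B measured by AlphaLISA after 16 hr, decreased signal indicating inhibition.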
DT40 TDP1 no CPT: qHTS for Inhibitors of human tyrosyl-DNA phosphodiesterase 1 (TDP1): qHTS in cells in absence of CPT; Potency, µM (highest dose often 46.2 µM), for the others: at the highest dose activity change, negative = growth inhibition, usual class: inhibitors; 420,000 tested, 15% active; DT40 Tdp1-/- hTDP1 cells, no CPT, ATP luminescence, 48 h; note: potency is the fitted concentration of half-maximal effect; nearly all actives have a fitted effect of over 55% in size
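Stably hTDP1-transfected Tdp1-null chicken DT40 cells were treated with library compounds minus camptothecin and grown for at least 48 hr at 37 °C, after which cellular ATP was quantified by luminescence.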
HT1080 IDH1KD tx: toxicity to HT-1080 IDH1 knockdown cells (counter line) | AID 686971 | 360,000 tested, 2% active | HT-1080 IDH1 knockdown viability, ATP luminescence, 48 h | Potency, µM (titrated, usually from 46.1 µM), inactives show at the highest dose activity, negative = toxicity, hits mostly cytotoxic;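 note: potency is the fitted concentration of half-maximal effect; 0% = DMSO wells and -100% = cell-free medium wells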
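Knockdown cells (IDH1KD HT-1080) received compounds 2 h after plating at 750 cells/well and were kept 48 h at 37 °C in 5% FBS RPMI. A CellTiter-Glo luminescence read gave % activity for curve fitting.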
Active calls of the source: *; ? = inconclusive; · = not tested or not shown. Unless noted, calls come from the whole dose curve; as a rule, active = well fitted curve in the direction sought with a large enough effect; inconclusive = small, poorly fitted or top-dose-only effect, or another doubt; inactive = no such curve, though single readings can be large; an effect the other way counts as inactive or inconclusive. Unless noted, % is set by controls: 0 for no effect and ±100 for the full control effect.

SMILES	DT40 TDP1 CPT	HT1080-NT tox	IL-1B inflam inh	DT40 TDP1 no CPT	HT1080 IDH1KD tx
Cc1cc(CNC(=O)c2ccc3c(c2)OCO3)c2ccccc2n1	7.31µM*	?	103.8	4.61µM*	?
NCCCCCNC(=O)c1nc[nH]c1C(=O)NCC(=O)OCc1ccccc1	-32.2%	13.3%	20.6	-1.1%	13.5%
COc1ccc(OC)c(NS(=O)(=O)c2ccc(Cl)s2)c1	?	?	5.8	?	?
O=C(NCc1cccc(Br)c1)c1cccn1-c1nnc(N2CCCCC2)s1	?	·	·	14.6µM*	·
CCN(Cc1nc2ccccc2c(=O)[nH]1)C(=O)c1cccc(OCc2c(C)noc2C)c1	?	?	23.5	16.4µM*	?
CCCCNC(=O)Cn1ncc2c(C)n(Cc3cccc(Cl)c3)c(C)c2c1=O	23.1µM*	·	·	20.6µM*	·
Cc1ccccc1NC(=O)C1CCN(C(=O)N2CCOc3ccccc32)CC1	-23.1%	0.2%	0.8	-18.8%	7.4%
CC(=O)c1cccc(Nc2nc(-c3ccccc3)cs2)c1	?	-20.7%	-0.9	?	-16.6%
CC(C)CN(CC(C)C)S(=O)(=O)c1cc([N+](=O)[O-])ccc1N1CCCCCC1	?	-5.0%	-20.1	16.4µM*	?
COc1ccc(SCc2cc(=O)c3cc(Cl)ccc3[nH]2)cc1	20.6µM*	·	·	3.66µM*	·
CC(C)(C)NC(=O)C(c1cccc2ccccc12)n1c(=O)c(-c2ccco2)nc2ccccc21 (configuration not stated)	23.1µM*	-11.8%	14.0	?	-19.2%
COc1cc(-c2nnc3n2N=C(c2ccccc2)CS3)cc(OC)c1OC	1.46µM*	2.06µM*	16.7	1.46µM*	1.16µM*
O=C(O)CNc1nc(Cl)ccc1[N+](=O)[O-]	1.2%	8.4%	4.3	20.5%	2.3%
COc1ccc(CN2C(=O)C(CC(=O)NCc3ccco3)CC(C(=O)N3CCOCC3)=C2C)cc1 (configuration not stated)	10.8%	3.4%	-13.4	?	4.0%
COc1ccc(Cn2ccc3nc(C)c(C(=O)Nc4ccc(OC)c(OC)c4)cc3c2=O)cc1	-3.2%	·	·	2.4%	·
CCc1c(C(=O)Nc2ccc(S(=O)(=O)N3CCOCC3)cc2)csc1C	23.1µM*	-26.0%	16.0	18.4µM*	-28.1%
Cc1cc(C)c2c(NC(=O)CCl)nn(C)c2n1	13µM*	?	-97.8*	11.6µM*	?
Cc1ccc(OCC(=O)Nc2ccc(NC(=O)c3ccccc3)cc2)cc1C	2.0%	18.4%	-12.8	-23.1%	14.8%
O=C(O/N=C1\C(=O)N(c2ccccc2)c2ccccc21)C1CC1	?	-18.0%	-8.4	-18.5%	-20.6%
N#CC1=C(N)OC2=C(CCc3ccccc32)C1c1ccccc1 (configuration not stated)	0.82µM*	0.92µM*	13.0	0.92µM*	0.581µM*
CCOC(=O)N1CCN(C(=O)C2CCN(S(=O)(=O)c3c(C)cc(C)cc3C)CC2)CC1	?	-1.1%	-6.9	18.4µM*	-5.4%
CC(=O)c1ccc(N2CCN(C(C)C(=O)Nc3ccc4c(c3)OCCO4)CC2)cc1 (configuration not stated)	-24.7%	12.6%	-4.7	?	2.2%
Cc1cc(C)cc(NC(=O)Nc2ccc(-n3ccc(C(F)(F)F)n3)cc2)c1	?	20.6µM*	-76.9*	20.6µM*	23.1µM*
O=C(Nc1nnc(-c2cccnc2)o1)c1cccc(Cl)c1	23.1µM*	-13.7%	13.9	16.4µM*	-25.7%
COC(=O)c1[nH]c2cc(OC)c(OC)cc2c1/C=N/Nc1ccccc1	?	-17.5%	-13.0	18.4µM*	-2.5%
SMILES	DT40 TDP1 CPT	HT1080-NT tox	IL-1B inflam inh	DT40 TDP1 no CPT	HT1080 IDH1KD tx
COc1ccc(NC(=O)Cn2nc(SC)c(S(=O)(=O)c3ccc(C)cc3)c2N)cc1OC	-7.4%	·	·	-22.2%	·
CCOCCCNC(=O)/C(C#N)=C/c1ccc(C(=O)OC)cc1	?	19.6%	-9.7	-19.4%	5.8%
CCCCNC(=O)CCCn1c(=O)c2ccccc2n(Cc2ccccc2C)c1=O	?	·	·	20.6µM*	·
CCOC(=O)C1=C(COC(=O)C2CC(=O)N(c3ccc(CC)cc3)C2)NC(=O)NC1C (configuration not stated)	3.0%	0.6%	5.4	-3.1%	7.1%
CC(=O)c1cccc(NC(=O)C2(C)Cc3c(-c4ccccc4)ccnc3O2)c1 (configuration not stated)	23.1µM*	-0.9%	-9.1	23.1µM*	-25.2%
OC(CSc1ccccc1)CN1CCN(c2cccc(Cl)c2)CC1 (configuration not stated)	?	-18.1%	-17.1	20.6µM*	2.3%
CCOC(=O)N1CCN(C(=O)c2ccc3nc(N4CCCCC4)sc3c2)CC1	-21.5%	1.2%	-17.0	?	-7.0%
COc1cccc(NC(=O)CSc2c3c(nc4ccccc24)CCCC3)c1	23.1µM*	-9.7%	-96.4*	20.6µM*	?
O=S(=O)(c1ccc(Br)cc1)c1nnn2c1nc(Nc1cccc(C(F)(F)F)c1)c1sccc12	-11.7%	·	·	-4.9%	·
COC(=O)C[C@@H]1C[C@@H]2c3cc(NS(=O)(=O)c4ccc(F)cc4)ccc3O[C@@H]2[C@H](CO)O1	1.2%	12.5%	?	-30.5%	12.5%
CCOc1ccccc1CN1C(=O)NC2(CCCCCC2)C1=O	15.4%	-1.5%	14.3	-20.1%	-1.2%
CC1(C(=O)Nc2ccccc2)Cc2c(-c3cccc(C(F)(F)F)c3)ccnc2O1 (configuration not stated)	?	-2.3%	?	?	-18.1%
Cc1c(C(=O)Nc2ccccc2)oc2c1C(=O)CC(C)(C)C2	-28.8%	5.5%	-23.0	-22.6%	9.5%
O=C(Nc1ccc(-c2nc3ccccc3o2)cc1)c1ccc2c(c1)OCO2	?	-18.6%	27.9	-29.4%	?
CC(=O)c1ccc(NC(=O)CSc2nc(C3CC3)nc3ccccc23)cc1	?	-18.3%	?	?	-16.2%
COc1cccc(/C=N/NC(=O)c2csc(-n3nc(C)cc3C(F)(F)F)n2)c1	-10.3%	8.9%	-8.8	?	10.9%
COC(=O)Oc1ccc(/C=C/C(=O)OC(C)C)cc1OC(=O)OC	?	-12.8%	5.3	9.2µM*	0.5%
O=C(Nc1ccc(-c2csc(Nc3cccc(C(F)(F)F)c3)n2)cc1)c1ccccc1	4.61µM*	-23.2%	89.0	9.2µM*	-12.5%
